Assay results from PubChem BioAssay (NCATS).
Records with an inconclusive call do not appear. Calls of active or inactive are those of the source. Unless noted, calls come from the whole dose curve; as a rule, active = well fitted curve in either direction with a large enough effect (not every such curve was filed as active); inconclusive = small, poorly fitted or top-dose-only effect, or another doubt; inactive = flat fitted curve, though single readings scatter.

Legend:
[1] = target: Lysosomal acid glucosylceramidase (Homo sapiens) (UniProt P04062); test: Glucocerebrosidase-p2 (AID 348; in the data active = potency below about 10 µM; note: potency is the fitted concentration of half-maximal effect); conditions: purified GBA, blue fluorogenic substrate, 40 min
In short: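 Normal human glucocerebrosidase (0.2 nM) with blue fluorogenic substrate (80 uM final) in citrate/phosphate pH 5.9 with 10mM sodium taurocholate, 0.01% tween-20; 40 min RT, NaOH/glycine stop; fluorescence Ex 365/Em 440; AC50 from a titration from 0.6 nM upwards.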

[2] = AP1 Signaling Pathway (AID 357); conditions: ME-180 AP-1-bla reporter, EGF-induced, beta-lactamase ratio, 5 h; at 7.69 µM (top of the series) unless noted;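 note: ME-180 reporter cells stimulated with EGF at its EC50 level; % is set by controls: 0 for no effect and ±100 for the full control effect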
In short: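 In this screen, ME-180 cells in Opti-MEM with 0.5% dialyzed FBS received EC50 EGF and compound titrations for 5 h. AP-1 reporter beta-lactamase was detected via CCF4 ratio, giving AC50 for positive and negative modulators.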

[3] = NFAT Signaling Pathway (AID 444); conditions: Jurkat NFAT-bla M1, carbachol, beta-lactamase ratio, 5 h; at 7.69 µM (top of the series) unless noted;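 note: carbachol stimulus at about its EC50 of 1 µM final; % is set by controls: 0 for no effect and ±100 for the full control effect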
In short: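 Read-out: CCF4 FRET ratio (460 nm/530 nm) after 1 h RT dye loading, used for %activity and AC50 from titration series. Cells: Jurkat NFAT-β-lactamase/M1 line, treated with compound plus 1 uM carbachol for 5 h, 37 °C.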

[4] = Stat Signaling Pathway (AID 446); conditions: ME-180 SIE beta-lactamase reporter, IL-6 stimulated, 5 h; at 7.69 µM (top of the series) unless noted;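 note: ME-180 cervical cancer cells given 40 pM IL-6 alongside compound; SIE-controlled beta-lactamase reporter measured as 460/530 nm FRET emission ratio; % is set by controls: 0 for no effect and ±100 for the full control effect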
In short: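 FRET read-out (405 nm excitation, 460/530 nm emission) of a beta-lactamase reporter under a STAT-inducible element in ME-180 cervical carcinoma cells. Cells with compound receive 40 pM IL-6 for 5 h. Values are normalised to AC90 stimulation and AC90 JAK-inhibitor controls.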

[5] = target: Glucocorticoid receptor (Homo sapiens) (UniProt P04150); test: GR-GFP Redistribution (AID 450;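 active = compounds whose dose series gives a full or clear partial fitted curve of increased nuclear translocation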; note: potency is the fitted concentration of half-maximal effect); conditions: U2OS GR-GFP nuclear translocation, laser cytometry, 2 h
[6] = target: Glucocorticoid receptor (Homo sapiens) (UniProt P04150); test: GR-EFC Redistribution (AID 451; calls by dose curve; note: potency is the fitted concentration of half-maximal effect); conditions: CHO-K1 GR-EFC translocation, beta-gal luminescence, 2 h
In short: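 Translocation of GR-ED fusion to nuclear EA restores b-gal, read by luminescence after 1 h room-temperature detection. Engineered CHO-K1 biosensor cells, 1,000/well, exposed 2 h at 37 C to titrations up to 46 uM final.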

[7] = target: Cytochrome P450 1A2 (Homo sapiens) (UniProt P05177); test: p450-cyp1a2 (AID 410; calls by dose curve; note: potency is the fitted concentration of half-maximal effect); conditions: recombinant CYP1A2, luciferin-ME demethylation, luminescence; series mostly up to 11.4 µM
In short: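 20nM CYP1A2, 100uM Luciferin-ME (=Km), 100mM KPO4; cpd 10 min RT; +NADPH regen, 60 min RT; stop/detect 20 min; luminescence. Normalized to furafylline 57 uM = full inhibition.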

[8] = target: Mitogen-activated protein kinase 10 (Mus musculus) (UniProt Q61831); test: JNK3 AlphaScreen Assay (AID 530); conditions: JNK3 lysate, c-Jun phosphorylation; series mostly up to 11.4 µM;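 note: kinase came from lysate of stimulated human HepG2 cells; signal reports phosphorylation of biotinylated GST-cJun 1-79 at Ser73 with 10 µM ATP; % is set by controls: 0 for no effect and ±100 for the full control effect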
In short: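 Kinase buffer: 20 mM Tris-HCl pH 7.6, 10 mM MgCl2, 1 mM DTT, 0.1 mM Na3VO4, 0.01% Tween-20; ATP 10 uM. Substrate biotin-GST-cJun(1-79), enzyme from activated HepG2 lysates. Detection by Ser73 phospho-antibody AlphaScreen.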

[9] = target: 3',5'-cyclic-AMP phosphodiesterase 4B (Homo sapiens) (UniProt Q07343); test: qHTS Assay for Inhibitors of PDE-IV (AID 607; active = well fitted activation curve with a large enough effect in the main read-out, with a control signal flat, not every such curve was filed as active; note: % of control where 0% means no effect); conditions: HEK293 ACTOne CNG channel cells, membrane potential fluorescence; series mostly up to 22.9 µM
In short: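 Cell-based read-out of cAMP via a modified cyclic nucleotide-gated channel and membrane potential dye (535/590 nm) in HEK293 cells expressing PDE4 endogenously. Compounds tested up to 22.9 uM final; 100 uM RO 20-1724 reference.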

[10] = target: Cytochrome P450 2C9 (Homo sapiens) (UniProt P11712); test: qHTS Assay for Inhibitors and Substrates of Cytochrome P450 2C9 (AID 883; active = well fitted curve in the direction sought with a large enough effect; an effect the other way counts as inactive or inconclusive; note: potency is the fitted concentration of half-maximal effect; nearly all actives have a fitted effect of over 60% in size); conditions: recombinant CYP2C9, luciferin-H luminescence, 60 min; series mostly up to 11.4 µM
In short: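 Inhibition of CYP2C9 is scored as loss of luminescence, with 57uM sulphaphenazole defining 100% inhibition. Substrate Luciferin-H is used at 100uM, equal to its KM; enzyme at 10nM in 25mM KPO4, 60 min at 37C with NADPH regeneration.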

[11] = target: Cytochrome P450 3A4 (Homo sapiens) (UniProt P08684); test: qHTS Assay for Activators of Cytochrome P450 3A4 (AID 885; active = well fitted curve in the direction sought with a large enough effect; an effect the other way counts as inactive or inconclusive; note: nearly all actives have a fitted effect of over 65% in size); conditions: recombinant CYP3A4, Luciferin-PPXE luminescence, 60 min; series mostly up to 11.4 µM
In short: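 Luminescent readout of luciferin formed from 25 uM Luciferin-PPXE (KM level) by 20 nM CYP3A4 in 200 mM KPO4, with 60 min NADPH-driven reaction at room temperature after 10 min compound exposure. Ketoconazole (57 uM) defined 100% inhibition.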

[12] = target: Cytochrome P450 2C19 (Homo sapiens) (UniProt P33261); test: qHTS Assay for Inhibitors and Substrates of Cytochrome P450 2C19 (AID 899; active = well fitted curve in the direction sought with a large enough effect; an effect the other way counts as inactive or inconclusive; note: potency is the fitted concentration of half-maximal effect; nearly all actives have a fitted effect of over 60% in size); conditions: recombinant CYP2C19, luciferin-H EGE luminescence; series mostly up to 11.4 µM
In short: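 5nM enzyme + 10uM Luciferin-H EGE (=KM), 50mM KPO4; cpd pin-transferred, 10 min 37C; NADPH regen, 60 min 37C; stopped w/ luciferin detection reagent, 20 min; luminescence. Normalized to 57uM ketoconazole (AC100).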

[13] = qHTS Assay for Identification of Small Molecule Agonists for Hypoxia Response Element Signaling Pathway (AID 914; active = well fitted activation curve with a large enough effect in the signal ratio, with a control signal flat, not every such curve was filed as active; the % refers to the signal ratio; note: % of control where 0% means no effect); conditions: ME-180 (cervical carcinoma) HRE-bla reporter, beta-lactamase ratio, CoCl2, 17 h; activation: active compounds read high
In short: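 HRE-bla ME-180 cells, overnight plating in Opti-MEM with 0.5% dialyzed FBS; cpd titration + EC50 CoCl2, 17 h, 37 degrees Celsius; CCF4 2.5 h RT; 460/530 nm ratio; AC50.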

[14] = target: ATP-dependent 6-phosphofructokinase (Trypanosoma brucei brucei) (UniProt O15648); test: qHTS Assay to Find Inhibitors of T. brucei phosphofructokinase: hit validation (AID 492961; active = well fitted curve in the direction sought with a large enough effect; an effect the other way counts as inactive or inconclusive); conditions: T. brucei PFK, ADP-Glo luminescence; series mostly up to 51.4 µM
In short: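 In this biochemical qHTS validation, titrated compounds were tested against 1.25 nM PFK with 0.1 mM ATP and 0.5 mM F6P. Percent activity came from controls lacking or containing enzyme.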

[15] = qHTS profiling for inhibitors of Plasmodium falciparum proliferation (AID 504749; active = well fitted curve in the direction sought with a large enough effect; an effect the other way counts as inactive or inconclusive;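 note: 0% = DMSO vehicle and full inhibition = artemisinin control; nearly all actives have a fitted effect of over 60% in size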); conditions: P. falciparum in erythrocytes, SYBR Green DNA, 72 h, at 28.7 µM (top of the series)
In short: (§1)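 In a 72 h erythrocytic culture (37 C, humidified, 5% CO2) at 2.5% hematocrit and 0.3% starting parasitemia, compounds were tested; SYBR Green I in detergent lysis buffer stained parasite DNA overnight.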

[16] = test system: AS120; test: as above; conditions: P. falciparum in erythrocytes, SYBR Green DNA, 72 h; series mostly up to 28.7 µM
In short: as §1

[17] = test system: ATS189; test: as above; conditions: P. falciparum in erythrocytes, SYBR Green DNA, 72 h; series mostly up to 28.7 µM
In short: as §1

[18] = test system: W2; test: as above; conditions: P. falciparum in erythrocytes, SYBR Green DNA, 72 h; series mostly up to 28.7 µM
In short: as §1

Lysosomal acid glucosylceramidase (Homo sapiens), sequence (P04062 whole entry, looked up): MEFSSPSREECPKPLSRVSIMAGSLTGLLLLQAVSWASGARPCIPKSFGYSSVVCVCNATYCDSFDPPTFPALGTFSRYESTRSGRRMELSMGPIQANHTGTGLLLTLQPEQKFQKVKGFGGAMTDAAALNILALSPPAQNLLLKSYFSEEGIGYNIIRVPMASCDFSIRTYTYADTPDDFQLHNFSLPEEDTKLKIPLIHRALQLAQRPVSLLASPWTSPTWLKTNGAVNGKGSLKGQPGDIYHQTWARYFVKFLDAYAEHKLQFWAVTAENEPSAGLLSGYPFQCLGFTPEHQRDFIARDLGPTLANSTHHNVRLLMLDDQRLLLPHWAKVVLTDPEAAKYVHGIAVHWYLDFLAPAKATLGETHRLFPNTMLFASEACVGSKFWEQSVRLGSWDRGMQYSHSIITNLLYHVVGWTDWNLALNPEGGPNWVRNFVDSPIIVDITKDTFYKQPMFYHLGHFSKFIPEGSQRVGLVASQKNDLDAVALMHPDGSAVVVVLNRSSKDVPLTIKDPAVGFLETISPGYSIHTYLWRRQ
Glucocorticoid receptor (Homo sapiens), sequence (P04150 whole entry, looked up, the tested form may be a part): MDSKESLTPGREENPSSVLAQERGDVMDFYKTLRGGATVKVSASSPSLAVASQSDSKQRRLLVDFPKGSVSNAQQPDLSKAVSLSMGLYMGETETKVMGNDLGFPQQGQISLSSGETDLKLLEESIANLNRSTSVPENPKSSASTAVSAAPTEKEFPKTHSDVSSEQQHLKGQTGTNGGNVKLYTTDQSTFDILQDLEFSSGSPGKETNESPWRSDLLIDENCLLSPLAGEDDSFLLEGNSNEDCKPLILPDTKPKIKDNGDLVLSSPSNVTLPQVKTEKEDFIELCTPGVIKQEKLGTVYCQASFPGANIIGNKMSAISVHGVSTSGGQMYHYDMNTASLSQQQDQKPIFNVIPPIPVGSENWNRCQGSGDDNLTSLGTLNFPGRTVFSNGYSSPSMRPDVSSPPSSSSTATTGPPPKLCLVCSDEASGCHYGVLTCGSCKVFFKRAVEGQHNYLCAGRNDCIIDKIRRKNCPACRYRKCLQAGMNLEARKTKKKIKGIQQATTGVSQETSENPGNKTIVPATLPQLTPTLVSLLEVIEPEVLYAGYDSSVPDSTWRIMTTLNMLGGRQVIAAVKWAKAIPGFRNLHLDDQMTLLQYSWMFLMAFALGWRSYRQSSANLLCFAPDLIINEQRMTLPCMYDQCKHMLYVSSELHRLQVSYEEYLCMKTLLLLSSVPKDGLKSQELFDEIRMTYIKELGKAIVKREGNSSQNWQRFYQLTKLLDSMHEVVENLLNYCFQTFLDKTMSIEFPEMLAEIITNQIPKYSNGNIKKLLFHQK
3',5'-cyclic-AMP phosphodiesterase 4B (Homo sapiens), sequence (Q07343 whole entry, looked up): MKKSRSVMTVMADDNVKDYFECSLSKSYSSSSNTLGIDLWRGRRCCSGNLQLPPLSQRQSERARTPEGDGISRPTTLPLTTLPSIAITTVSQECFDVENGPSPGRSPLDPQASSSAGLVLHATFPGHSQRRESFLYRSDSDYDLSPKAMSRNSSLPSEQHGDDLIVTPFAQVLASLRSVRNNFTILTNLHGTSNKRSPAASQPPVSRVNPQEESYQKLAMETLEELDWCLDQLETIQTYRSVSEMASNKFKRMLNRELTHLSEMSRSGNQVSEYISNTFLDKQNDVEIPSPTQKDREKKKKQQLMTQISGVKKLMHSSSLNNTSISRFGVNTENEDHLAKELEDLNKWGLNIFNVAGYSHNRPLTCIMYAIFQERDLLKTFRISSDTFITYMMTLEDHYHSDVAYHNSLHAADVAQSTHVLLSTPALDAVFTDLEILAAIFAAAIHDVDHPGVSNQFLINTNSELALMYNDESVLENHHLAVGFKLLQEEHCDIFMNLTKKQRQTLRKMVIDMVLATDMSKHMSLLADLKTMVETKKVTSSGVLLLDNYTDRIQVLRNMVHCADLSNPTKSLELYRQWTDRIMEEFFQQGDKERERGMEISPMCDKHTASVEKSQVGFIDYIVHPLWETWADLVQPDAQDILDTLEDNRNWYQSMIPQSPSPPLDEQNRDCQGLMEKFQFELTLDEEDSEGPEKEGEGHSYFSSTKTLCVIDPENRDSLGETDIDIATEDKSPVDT
Cytochrome P450 3A4 (Homo sapiens), sequence (P08684 whole entry, looked up): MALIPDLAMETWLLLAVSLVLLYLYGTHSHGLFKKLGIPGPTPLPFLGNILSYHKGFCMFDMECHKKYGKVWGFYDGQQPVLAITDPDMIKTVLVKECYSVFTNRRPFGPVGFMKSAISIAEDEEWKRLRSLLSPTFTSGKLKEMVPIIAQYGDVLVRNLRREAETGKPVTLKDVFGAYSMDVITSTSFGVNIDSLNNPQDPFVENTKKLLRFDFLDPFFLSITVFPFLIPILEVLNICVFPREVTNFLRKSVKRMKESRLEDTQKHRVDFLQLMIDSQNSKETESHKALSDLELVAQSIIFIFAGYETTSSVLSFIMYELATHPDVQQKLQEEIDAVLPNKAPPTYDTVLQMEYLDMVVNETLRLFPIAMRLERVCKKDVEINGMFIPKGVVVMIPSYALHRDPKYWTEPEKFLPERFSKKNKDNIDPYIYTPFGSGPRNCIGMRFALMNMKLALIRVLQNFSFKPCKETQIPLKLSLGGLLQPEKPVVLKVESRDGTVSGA
Cytochrome P450 2C9 (Homo sapiens), sequence (P11712 whole entry, looked up): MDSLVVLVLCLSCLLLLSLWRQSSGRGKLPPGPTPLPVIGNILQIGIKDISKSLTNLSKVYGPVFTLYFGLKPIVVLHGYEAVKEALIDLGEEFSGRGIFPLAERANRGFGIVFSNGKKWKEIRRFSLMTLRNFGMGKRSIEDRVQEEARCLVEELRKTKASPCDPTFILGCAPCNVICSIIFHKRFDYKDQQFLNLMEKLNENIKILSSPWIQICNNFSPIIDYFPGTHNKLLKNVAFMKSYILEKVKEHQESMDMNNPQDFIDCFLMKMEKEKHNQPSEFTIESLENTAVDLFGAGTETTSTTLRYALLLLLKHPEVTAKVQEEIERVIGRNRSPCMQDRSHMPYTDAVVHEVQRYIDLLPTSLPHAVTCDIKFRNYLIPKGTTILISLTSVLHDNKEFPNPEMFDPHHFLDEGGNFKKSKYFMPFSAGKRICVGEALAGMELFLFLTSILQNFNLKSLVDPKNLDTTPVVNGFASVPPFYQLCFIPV
Cytochrome P450 1A2 (Homo sapiens), sequence (P05177 whole entry, looked up): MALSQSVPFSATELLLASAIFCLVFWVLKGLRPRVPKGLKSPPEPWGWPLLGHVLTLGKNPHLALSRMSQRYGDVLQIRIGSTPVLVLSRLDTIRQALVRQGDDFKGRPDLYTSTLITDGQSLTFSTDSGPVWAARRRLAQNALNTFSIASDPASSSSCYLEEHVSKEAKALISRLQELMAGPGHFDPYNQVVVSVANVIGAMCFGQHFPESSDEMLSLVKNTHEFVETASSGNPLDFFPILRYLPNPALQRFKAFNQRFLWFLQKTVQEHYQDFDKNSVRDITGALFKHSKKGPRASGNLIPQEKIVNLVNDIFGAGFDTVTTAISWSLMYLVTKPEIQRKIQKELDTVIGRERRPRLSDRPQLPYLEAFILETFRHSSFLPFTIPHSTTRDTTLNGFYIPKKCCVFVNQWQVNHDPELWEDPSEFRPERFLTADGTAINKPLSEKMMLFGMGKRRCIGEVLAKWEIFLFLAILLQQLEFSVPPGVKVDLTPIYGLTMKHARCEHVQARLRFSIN
Cytochrome P450 2C19 (Homo sapiens), sequence (P33261 whole entry, looked up): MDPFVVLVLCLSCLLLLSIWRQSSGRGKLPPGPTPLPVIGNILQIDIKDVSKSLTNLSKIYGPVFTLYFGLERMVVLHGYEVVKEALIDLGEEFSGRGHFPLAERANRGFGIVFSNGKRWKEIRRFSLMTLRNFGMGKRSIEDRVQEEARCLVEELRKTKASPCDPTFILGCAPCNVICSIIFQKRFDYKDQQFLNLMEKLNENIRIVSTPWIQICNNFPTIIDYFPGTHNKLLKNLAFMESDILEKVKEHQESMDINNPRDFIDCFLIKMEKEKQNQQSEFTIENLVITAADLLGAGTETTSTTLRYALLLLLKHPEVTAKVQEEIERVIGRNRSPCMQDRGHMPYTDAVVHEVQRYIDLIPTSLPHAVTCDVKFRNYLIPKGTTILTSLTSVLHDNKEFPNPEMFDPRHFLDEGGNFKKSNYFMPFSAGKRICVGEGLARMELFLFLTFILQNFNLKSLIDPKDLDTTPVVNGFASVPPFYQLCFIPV
ATP-dependent 6-phosphofructokinase (Trypanosoma brucei brucei), sequence (O15648 whole entry, looked up): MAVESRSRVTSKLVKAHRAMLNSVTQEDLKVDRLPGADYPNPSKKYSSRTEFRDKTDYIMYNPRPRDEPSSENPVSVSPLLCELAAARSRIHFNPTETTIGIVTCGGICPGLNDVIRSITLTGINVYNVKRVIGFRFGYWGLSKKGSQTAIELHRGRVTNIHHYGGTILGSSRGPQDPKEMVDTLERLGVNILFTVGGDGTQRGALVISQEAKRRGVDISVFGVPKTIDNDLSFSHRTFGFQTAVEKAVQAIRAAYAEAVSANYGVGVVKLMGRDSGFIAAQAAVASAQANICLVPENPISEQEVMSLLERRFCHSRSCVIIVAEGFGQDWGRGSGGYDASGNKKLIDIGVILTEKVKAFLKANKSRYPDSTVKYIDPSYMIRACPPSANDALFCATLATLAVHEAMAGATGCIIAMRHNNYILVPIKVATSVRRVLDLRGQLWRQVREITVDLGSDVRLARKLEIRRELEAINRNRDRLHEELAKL

Cc1ccc(N=Nc2c(O)ccc3cc(S(=O)(=O)O)ccc23)cc1
inactive: Potency [1] > 11.4 µM | activity change, negative = inhibition [2] -18.1% | activity change, negative = inhibition [3] -0.401% | activity, negative = inhibition [4] -4.61% | Potency [5] > 46 µM | Potency [6] > 9.22 µM

COc1ccc2ccccc2c1/C=C\C(=O)c1ccccc1
inactive: Potency [1] > 11.4 µM | activity change, negative = inhibition [2] -15.4% | Potency [5] > 46 µM | Potency [6] > 9.22 µM | Potency [8] | Potency [9] | Potency [11] | activation [13] 22.5%
active: Potency [7] 3.16 µM | Potency [10] 1.26 µM | Potency [12] 0.316 µM

COc1ccc(C(=O)CCN(C)C)c2ccccc12
inactive: Potency [1] > 11.4 µM | activity change, negative = inhibition [2] -15.5% | Potency [5] > 46 µM | Potency [6] > 9.22 µM | Potency [8] | Potency [9] | Potency [11]
active: Potency [7] 1.58 µM | Potency [10] 3.98 µM

C[C@H](CCC(=O)O)[C@H]1CC[C@@H]2[C@H]3[C@@H](C[C@@H](O)[C@]21C)[C@]1(C)CC[C@H](O)C[C@@H]1C[C@@H]3O
inactive: Potency [1] > 11.4 µM | activity change, negative = inhibition [2] 1.25% | activity change, negative = inhibition [3] 14.6% | activity, negative = inhibition [4] 13% | Potency [5] > 46 µM | Potency [6] > 9.22 µM | Potency [8] | Potency [9] | outcome [14] | activity, negative = inhibition ([15]; parasite line A) -6.11% | activity, negative = inhibition ([15]; parasite line B) -10.8% | Potency [16] | Potency [17] | Potency [18]

O=C(O)[C@H]1CCCC[C@@H]1C(=O)Nc1nc2ccccc2[nH]1
inactive: Potency [1] > 11.4 µM | activity change, negative = inhibition [2] 1.58% | activity change, negative = inhibition [3] 9.82% | activity, negative = inhibition [4] 2.07% | Potency [5] > 46 µM | Potency [6] > 9.22 µM | Potency [8]

COc1ccc(-c2nc3cnc(OC)nc3n(Cc3cccs3)c2=O)cc1
inactive: Potency [1] > 11.4 µM | activity change, negative = inhibition [2] 20.7% | activity change, negative = inhibition [3] 8.9% | activity, negative = inhibition [4] 14.3% | Potency [5] > 9.22 µM | Potency [6] > 46 µM | Potency [8]

CC1(C)S[C@@H]2[C@H](NC(=O)C3(N)CCCCC3)C(=O)N2[C@@H]1C(=O)O
inactive: Potency [1] > 11.4 µM | activity change, negative = inhibition [2] -5.88% | activity change, negative = inhibition [3] 9.48% | activity, negative = inhibition [4] 0.508% | Potency [5] > 46 µM | Potency [6] > 9.22 µM | Potency [8]

CC(C)C[C@H](N)C(=O)O
inactive: Potency [1] > 11.4 µM | activity change, negative = inhibition [2] 10.7% | activity change, negative = inhibition [3] 1.77% | activity, negative = inhibition [4] 5.12% | Potency [5] > 46 µM | Potency [6] > 9.22 µM | Potency [8] | Potency [9]
